“And” between values parts separate entries of the source, which are not always exact repeats. Equal entries are not always repeated. Results filed as inconclusive are left out. Some structures have more than one record in an assay (separate samples or runs), and their calls can disagree. The source made the active and inactive calls. Unless noted, calls come from the whole dose curve; as a rule, active = well fitted curve in the direction sought with a large enough effect in the repeat runs; inconclusive = weak or mixed curves; inactive = no such curve, though single readings can be large; an effect the other way counts as inactive or inconclusive.
Columns and labels:
[1] = qHTS assay to identify small molecule agonists of the peroxisome proliferator-activated receptor delta (PPARd) signaling pathway - cell viability counter screen (AID 743211); note: nearly all actives have a fitted effect of over 55% in size
Outline: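 HEK293H PPARd-bla, 3000 cells/well; 5 h preincubation 37C/5% CO2; cpd in DMSO, 17 h 37C; B/G FRET substrate 2 h RT; CellTiter-Glo 30 min RT, luminescence.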

[2] = molecular target: Peroxisome proliferator-activated receptor delta (Homo sapiens) (UniProt Q03181); test: qHTS assay to identify small molecule agonists of the peroxisome proliferator-activated receptor delta (PPARd) signaling pathway (AID 743212; calls by dose curve)
Outline: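 Read-out: beta-lactamase FRET fluorescence after 2 h room-temperature incubation with LiveBLAzer B/G substrate. Cells were HEK293H carrying a UAS-bla reporter for PPARd, treated at 37 C with DMSO-dissolved compounds.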

[3] = qHTS assay to identify small molecule antagonists of the peroxisome proliferator-activated receptor delta (PPARd) signaling pathway - cell viability counter screen (AID 743213); note: nearly all actives have a fitted effect of over 50% in size
Outline: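 In this counter screen, HEK293H cells carrying a UAS-beta-lactamase reporter are co-treated with test compounds and 300 nM L165041 (final) for 17 h at 37 C; cell viability is quantified by CellTiter-Glo luminescence.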

[4] = molecular target: Peroxisome proliferator-activated receptor delta (Homo sapiens) (UniProt Q03181); test: qHTS assay to identify small molecule antagonists of the peroxisome proliferator-activated receptor delta (PPARd) signaling pathway (AID 743215; active = well fitted inhibition curve with a large enough effect in the signal ratio in the repeat runs, not every such curve was filed as active; the % refers to the signal ratio;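 note: cells stimulated with agonist L165041 at 300 nM final during compound exposure; series mostly up to about 62 µM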)
Outline: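 Plated HEK293H PPARd-bla cells rested 5 h at 37 C and 5% CO2. Compound, then agonist L165041 at 300 nM final, was added; 17 h at 37 C followed. Substrate loading, 2 h room temperature, fluorescence measured.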

[5] = qHTS assay to identify small molecule agonists of the farnesoid-X-receptor (FXR) signaling pathway - cell viability counter screen (AID 743218); note: nearly all actives have a fitted effect of over 45% in size
Outline: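 Viability of FXR-bla HEK 293T cells is measured by ATP-based CellTiter-Glo luminescence following 16 h compound treatment at 37 C and a prior 2 h room-temperature beta-lactamase substrate step.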

[6] = qHTS assay to identify small molecule antagonists of the farnesoid-X-receptor (FXR) signaling pathway - cell viability counter screen (AID 743221; active = well fitted cell-killing curve with a large enough effect in the repeat runs, not every such curve was filed as active; note: nearly all actives have a fitted effect of over 50% in size)
Outline: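 Luminescence from CellTiter-Glo measures cytotoxicity in GeneBLAzer FXR-UAS-bla HEK 293T cells. Cells were exposed to compounds with 50 uM chenodeoxycholic acid (final) for 16 h at 37 C, in wells also used for the reporter readout.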

[7] = molecular target: Vitamin D3 receptor (Homo sapiens) (UniProt P11473); test: qHTS assay to identify small molecule agonists of the vitamin D receptor (VDR) signaling pathway (AID 743222; calls by dose curve)
Outline: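 Fluorescence from cleaved LiveBLAzer B/G FRET substrate served as readout. VDR-bla cells had been treated 16 h at 37C with test compounds in DMSO, following a 4 h settling period, and substrate was loaded for 2 h at RT.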

[8] = molecular target: Vitamin D3 receptor (Homo sapiens) (UniProt P11473); test: qHTS assay to identify small molecule antagonists of the vitamin D receptor (VDR) signaling pathway (AID 743223; active = well fitted inhibition curve with a large enough effect in the signal ratio in the repeat runs, not every such curve was filed as active; the % refers to the signal ratio)
Outline: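 Antagonist mode uses 1alpha,25-dihydroxyvitamin D3 at 3 nM final as stimulus. VDR-bla cells receive compounds in DMSO, incubate 16 h at 37C, then a beta-lactamase FRET substrate for 2 h at room temperature before fluorescence measurement.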

[9] = qHTS assay to identify small molecule agonists of the vitamin D receptor (VDR) signaling pathway - cell viability counter screen (AID 743224); note: series mostly up to about 63 µM; nearly all actives have a fitted effect of over 50% in size
Outline: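 Compounds were pin-transferred onto VDR-bla cells plated 4 h earlier; following 16 h incubation at 37C, cell viability was quantified by CellTiter-Glo luminescence after 30 min at room temperature.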

[10] = qHTS assay to identify small molecule antagonists of the vitamin D receptor (VDR) signaling pathway - cell viability counter screen (AID 743225); note: nearly all actives have a fitted effect of over 50% in size
Outline: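 Read-out: CellTiter-Glo luminescence measured 30 min after reagent addition at room temperature. Cells were VDR-bla HEK 293T exposed 16 h at 37C, 5% CO2, to compound with 3 nM final calcitriol agonist.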

[11] = qHTS assay to identify small molecule agonists of the NFkB signaling pathway (AID 1159509; active = well fitted curve in the direction sought with a large enough effect in the signal ratio in the repeat runs, not every such curve was filed as active; the % refers to the signal ratio; note: series mostly up to about 61 µM)
Outline: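 Readout: FRET fluorescence, 405 nm excitation, 460/530 nm emission; beta-lactamase expression disrupts FRET. Cells: ME-180 stably carrying NF-kB-driven bla reporter. Compound exposure 5 hr, 37 C, 5% CO2.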

[12] = qHTS assay to identify small molecule agonists of the NFkB signaling pathway - cell viability counter screen (AID 1159515; calls by dose curve; note: series mostly up to about 61 µM; nearly all actives have a fitted effect of over 55% in size)
Outline: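 Parallel cytotoxicity counter screen in ME-180 cells carrying an NFkB-response-element beta-lactamase reporter, 2,000 cells/well. Compound exposure lasted 5 hr at 37 C, 5% CO2. Cell viability was quantified by CellTiter-Glo luminescence.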

[13] = qHTS assay to identify small molecule agonists of the endoplasmic reticulum stress response signaling pathway (AID 1159516; active = well fitted activation curve with a large enough effect in the signal ratio in the repeat runs, not every such curve was filed as active; the % refers to the signal ratio)
Outline: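 Using a HeLa line with an ESRE-driven beta-lactamase gene, agonist activity was measured by FRET substrate fluorescence (460 and 530 nm emission) after cells were treated with compounds for 5 hr at 37 C and 5% CO2.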

[14] = qHTS assay to identify small molecule agonists of the endoplasmic reticulum stress response signaling pathway - cell viability counter screen (AID 1159517; calls by dose curve; note: nearly all actives have a fitted effect of over 50% in size; note: potency is the fitted concentration of half-maximal effect)
Outline: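 Steps: seed 1,500 ESRE-bla HeLa cells per well; incubate overnight at 37 C, 5% CO2; add compounds in DMSO for 5 hr; run FRET substrate 2 hr RT; add CellTiter-Glo, wait 30 min, read luminescence.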

[15] = qHTS assay to identify small molecule antagonists of the retinoid-related orphan receptor gamma (ROR-gamma) signaling pathway - cell viability counter screen (AID 1159520); note: nearly all actives have a fitted effect of over 50% in size
Outline: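 Tet-on ROR gamma CHO cells were given compounds for 2 hr, then doxycycline hyclate at 1 uM final, and incubated 16 hr at 37 C. Viability was measured as ATP content by CellTiter-Glo luminescence.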

[16] = molecular target: Nuclear receptor ROR-gamma (Homo sapiens) (UniProt P51449); test: qHTS assay to identify small molecule antagonists of the retinoid-related orphan receptor gamma (ROR-gamma) signaling pathway (AID 1159521)
Outline: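 CHO Tet-on RORγ, RORE-luc reporter. Cpd 2 h pre-incubation, then dox hyclate 1 uM final, 16 h, 37 C/5% CO2. ONE-Glo luminescence; decrease = antagonist.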

[17] = qHTS assay to identify small molecule agonists of the AP-1 signaling pathway - cell viability counter screen (AID 1159525; calls by dose curve; note: nearly all actives have a fitted effect of over 55% in size)
Outline: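 Same-well cytotoxicity counter screen of the Tox21 10K library in ME-180 cells. The readout is ATP-dependent luminescence after 5 h compound treatment. Data are normalised to DMSO and tetra n-octyl ammonium bromide controls.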

[18] = qHTS assay to identify small molecule agonists of the AP-1 signaling pathway (AID 1159526; calls by dose curve)
[19] = molecular target: Bile acid receptor (Homo sapiens) (UniProt Q96RI1); test: qHTS assay to identify small molecule antagonists of the farnesoid-X-receptor (FXR) signaling pathway (AID 743217; active = well fitted inhibition curve with a large enough effect in the signal ratio in the repeat runs, not every such curve was filed as active; the % refers to the signal ratio)
Outline: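 Screen of the Tox21 10K library in quantitative HTS format using FXR-UAS-bla HEK 293T reporter cells. Agonist chenodeoxycholic acid, 50 uM final, added with compounds; 16 h incubation at 37 °C; beta-lactamase FRET fluorescence measured.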

[20] = molecular target: Bile acid receptor (Homo sapiens) (UniProt Q96RI1); test: qHTS assay to identify small molecule agonists of the farnesoid-X-receptor (FXR) signaling pathway (AID 743220; active = well fitted activation curve with a large enough effect in the signal ratio in the repeat runs, not every such curve was filed as active; the % refers to the signal ratio)
Outline: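 FXR-UAS-bla HEK 293T cells carrying a UAS-driven beta-lactamase reporter were plated for 5 h at 37C/5% CO2, then exposed to DMSO-dissolved Tox21 10K compounds for 16 h at 37C. A LiveBLAzer B/G FRET substrate was loaded for 2 h at room temperature before fluorescence reading.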

Measured: Potency

Chain of Vitamin D3 receptor (Homo sapiens) (P11473 whole entry, looked up): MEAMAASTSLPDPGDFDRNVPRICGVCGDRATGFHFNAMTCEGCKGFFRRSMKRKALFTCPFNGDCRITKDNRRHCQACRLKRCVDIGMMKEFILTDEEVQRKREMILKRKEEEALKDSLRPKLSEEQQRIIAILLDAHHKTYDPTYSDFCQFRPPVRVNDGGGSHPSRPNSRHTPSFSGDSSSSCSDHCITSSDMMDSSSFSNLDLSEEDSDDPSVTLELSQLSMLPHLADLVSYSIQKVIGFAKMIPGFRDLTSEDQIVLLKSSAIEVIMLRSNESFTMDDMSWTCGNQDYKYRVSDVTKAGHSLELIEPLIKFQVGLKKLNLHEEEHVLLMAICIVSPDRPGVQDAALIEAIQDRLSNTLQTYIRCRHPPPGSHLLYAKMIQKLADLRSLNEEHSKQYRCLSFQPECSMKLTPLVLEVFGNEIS
Chain of Bile acid receptor (Homo sapiens) (Q96RI1 whole entry, looked up): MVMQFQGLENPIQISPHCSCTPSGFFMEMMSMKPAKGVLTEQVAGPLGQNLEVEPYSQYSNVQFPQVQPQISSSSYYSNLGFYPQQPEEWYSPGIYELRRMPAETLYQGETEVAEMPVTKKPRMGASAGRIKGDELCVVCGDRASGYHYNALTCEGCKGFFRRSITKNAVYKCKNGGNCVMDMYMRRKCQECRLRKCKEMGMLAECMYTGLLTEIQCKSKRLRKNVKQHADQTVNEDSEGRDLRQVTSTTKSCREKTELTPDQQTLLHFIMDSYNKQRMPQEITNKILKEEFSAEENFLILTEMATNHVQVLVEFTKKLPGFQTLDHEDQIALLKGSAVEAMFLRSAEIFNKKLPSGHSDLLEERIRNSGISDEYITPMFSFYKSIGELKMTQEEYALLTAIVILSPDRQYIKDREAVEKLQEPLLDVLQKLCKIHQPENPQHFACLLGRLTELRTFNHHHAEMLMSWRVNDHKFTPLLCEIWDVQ
Chain of Peroxisome proliferator-activated receptor delta (Homo sapiens) (Q03181 whole entry, looked up): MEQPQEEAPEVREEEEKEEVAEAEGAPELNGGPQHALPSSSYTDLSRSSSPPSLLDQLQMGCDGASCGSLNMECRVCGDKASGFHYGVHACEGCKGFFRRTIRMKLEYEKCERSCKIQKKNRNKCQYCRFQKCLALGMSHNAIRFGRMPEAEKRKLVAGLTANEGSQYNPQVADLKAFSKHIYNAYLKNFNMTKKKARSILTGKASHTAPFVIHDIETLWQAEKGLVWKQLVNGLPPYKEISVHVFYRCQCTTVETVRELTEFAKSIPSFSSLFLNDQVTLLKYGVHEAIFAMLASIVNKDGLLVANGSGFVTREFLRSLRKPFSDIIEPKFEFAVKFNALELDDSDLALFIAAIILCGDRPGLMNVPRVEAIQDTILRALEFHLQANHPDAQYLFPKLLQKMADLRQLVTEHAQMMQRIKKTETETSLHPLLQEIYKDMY

O=C(O)c1cc2ccccc2cc1O
not listed: [19] | [20]
inactive: all other assays above

C[C@]12CCC(=O)C=C1CC[C@@H]1[C@@H]2[C@@H](O)C[C@@]2(C)[C@H]1CC[C@]2(O)C(=O)CO
not listed: [19] | [20]
inactive: all other assays above

CCO[Si](CCCN)(OCC)OCC
not listed: [3]
inactive: all other assays above

O=C(OCC1CCC2OC2C1)C1CCC2OC2C1 (stereo not drawn)
not listed: [8] | [19] | [20]
inactive: all other assays above

CCCCCCCCCCN
inactive and 21.9 µM (active): [14]
not listed: [7] | [8] | [19] | [20]
inactive: all other assays above

CCCCCCCCCCCCCCCCO
not listed: [19] | [20]
inactive: all other assays above

O=c1[nH]cnc2[nH]ncc12
not listed: [19] | [20]
inactive: all other assays above

CC(C)=CCl
not listed: [4]
inactive: all other assays above

CC1(C)S[C@@H]2[C@H](NC(=O)COc3ccccc3)C(=O)N2[C@H]1C(=O)O
not listed: [8] | [19] | [20]
inactive: all other assays above

COc1ccccc1OCC(O)CO (stereo not drawn)
not listed: [19] | [20]
inactive: all other assays above

CC(=O)Oc1ccc(C)cc1
not listed: [7] | [8] | [19] | [20]
inactive: all other assays above

CCCCCCCO
not listed: [2] | [3] | [4] | [19] | [20]
inactive: all other assays above

Cc1ccc(S(=O)(=O)N=C=O)cc1
not listed: [3] | [19] | [20]
inactive: all other assays above

Cc1ccc2ncccc2c1
not listed: [3] | [7] | [8] | [19] | [20]
inactive: all other assays above

CC(=O)OCc1ccccc1
not listed: [3] | [19] | [20]
inactive: all other assays above

N[C@H](Cc1c[nH]c2ccccc12)C(=O)O
not listed: [3] | [19] | [20]
inactive: all other assays above

C=C(C)[C@H]1CC=C(C)C(=O)C1
not listed: [2] | [3] | [4] | [19] | [20]
inactive: all other assays above

C=CC(=O)OCCC(=O)O
not listed: [2] | [3] | [4] | [19] | [20]
inactive: all other assays above

CCCCCCO
not listed: [2] | [4] | [19] | [20]
inactive: all other assays above

Cc1ccc([N+](=O)[O-])cc1S(=O)(=O)O
not listed: [3] | [19] | [20]
inactive: all other assays above

CCO[Si](CCC#N)(OCC)OCC
not listed: [2] | [3] | [4] | [7] | [8]
inactive: all other assays above

C=CC(C)CCCC(C)(C)O (stereo not drawn)
not listed: [3] | [19] | [20]
inactive: all other assays above

c1ccc2c(c1)Cc1ccccc1-2
not listed: [2] | [3] | [4]
inactive: all other assays above

C=CCCCCCCCCC(=O)O
not listed: [2] | [4] | [19] | [20]
inactive: all other assays above

Source: PubChem BioAssay (Tox21)
